Experimental data: PubChem BioAssay AID1159580 (chemical genetic matrix, 2015)
The whole screen tested about 5,500 compounds, of which about 2,000 (36%) were called active. Another 18% or so got no clear call; they are omitted. No stated cut-off is given here; in the data, active means normalized growth mostly below about 0.91 (no sharp cut-off); inconclusive means no clear call, values can overlap the other calls; inactive means mostly above about 0.92. The list shows a part of the results.

Assay: chemical genetic growth profiling, strain panel (AID 1159580);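 further: tested at 20 µM; growth read once vehicle control cultures reached saturation at 30 °C; 1 = growth at the plate median or of vehicle wells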
Conditions: growth OD

Measured: normalized growth

Cc1cc(=O)c2c(O)c(C)c(O)cc2o1
active: S. cerevisiae deletion strains, locus YKR001C, strain vps1, stronger effect = lower value 0.888 | S. cerevisiae deletion strains, locus YPR163C, strain tif3, stronger effect = lower value 0.866
inactive: S. cerevisiae deletion strains, locus YAL021C, strain ccr4, stronger effect = lower value 1 | S. cerevisiae deletion strains, locus YAL026C, strain drs2, stronger effect = lower value 1.04 | S. cerevisiae deletion strains, locus YAL030W, strain snc1, stronger effect = lower value 1.02 | S. cerevisiae deletion strains, locus YBL061C, strain skt5, stronger effect = lower value 1.02 | S. cerevisiae deletion strains, locus YBR009C, strain hhf1, stronger effect = lower value 1.01 | S. cerevisiae deletion strains, locus YBR021W, strain FUR4, stronger effect = lower value 0.91 | S. cerevisiae deletion strains, locus YBR023C, strain chs3, stronger effect = lower value 1.03 | S. cerevisiae deletion strains, locus YBR171W, strain sec66, stronger effect = lower value 1.03 | S. cerevisiae deletion strains, locus YBR229C, strain ROT2, stronger effect = lower value 1.02 | S. cerevisiae deletion strains, locus YBR231C, strain swc5, stronger effect = lower value 1.02 | S. cerevisiae deletion strains, locus YBR279W, strain paf1, stronger effect = lower value 1.01 | S. cerevisiae deletion strains, locus YCL011C, strain gbp2, stronger effect = lower value 1.04 | S. cerevisiae deletion strains, locus YCL016C, strain dcc1, stronger effect = lower value 1.01 | S. cerevisiae deletion strains, locus YCL029C, strain bik1, stronger effect = lower value 0.975 | S. cerevisiae deletion strains, locus YCL069W, strain vba3, stronger effect = lower value 1.02 | S. cerevisiae deletion strains, locus YCR088W, strain abp1, stronger effect = lower value 1.02 | S. cerevisiae deletion strains, locus YDL005C, strain med2, stronger effect = lower value 1.02 | S. cerevisiae deletion strains, locus YDL035C, strain GPR1, stronger effect = lower value 0.978 | S. cerevisiae deletion strains, locus YDL040C, strain nat1, stronger effect = lower value 1.01 | S. cerevisiae deletion strains, locus YDL074C, strain BRE1, stronger effect = lower value 0.973 | S. cerevisiae deletion strains, locus YDL101C, strain DUN1, stronger effect = lower value 0.991 | S. cerevisiae deletion strains, locus YDL134C, strain PPH21, stronger effect = lower value 0.983 | S. cerevisiae deletion strains, locus YDL185W, strain tfp1, stronger effect = lower value 0.983 | S. cerevisiae deletion strains, locus YDL192W, strain arf1, stronger effect = lower value 0.954 | S. cerevisiae deletion strains, locus YDR001C, strain nth1, stronger effect = lower value 1.02 | S. cerevisiae deletion strains, locus YDR069C, strain doa4, stronger effect = lower value 1.02 | S. cerevisiae deletion strains, locus YDR101C, strain arx1, stronger effect = lower value 0.957 | S. cerevisiae deletion strains, locus YDR137W, strain rgp1, stronger effect = lower value 1.03 | S. cerevisiae deletion strains, locus YDR159W, strain sac3, stronger effect = lower value 1.03 | S. cerevisiae deletion strains, locus YDR162C, strain NBP2, stronger effect = lower value 0.922 | S. cerevisiae deletion strains, locus YDR195W, strain ref2 1.01 | S. cerevisiae deletion strains, locus YDR297W, strain sur2, stronger effect = lower value 1.01 | S. cerevisiae deletion strains, locus YDR318W, strain mcm21, stronger effect = lower value 0.95 | S. cerevisiae deletion strains, locus YDR334W, strain swr1, stronger effect = lower value 1.01 | S. cerevisiae deletion strains, locus YDR335W, strain msn5, stronger effect = lower value 1.04 | S. cerevisiae deletion strains, locus YDR388W, stronger effect = lower value 0.988 | S. cerevisiae deletion strains, locus YDR392W, strain spt3, stronger effect = lower value 1.04 | S. cerevisiae deletion strains, locus YDR502C, strain sam2, stronger effect = lower value 0.935 | S. cerevisiae deletion strains, locus YEL003W, strain gim4, stronger effect = lower value 1.02 | S. cerevisiae deletion strains, locus YEL037C, strain rad23, stronger effect = lower value 1.03 | S. cerevisiae deletion strains, locus YEL061C, strain CIN8 (second series), stronger effect = lower value 1.01 | S. cerevisiae deletion strains, locus YEL061C, strain CIN8, stronger effect = lower value 1 | S. cerevisiae deletion strains, locus YER015W, strain faa2, stronger effect = lower value 1.02 | S. cerevisiae deletion strains, locus YER016W, strain bim1, stronger effect = lower value 1.01 | S. cerevisiae deletion strains, locus YER110C, stronger effect = lower value 0.96 | S. cerevisiae deletion strains, locus YER111C, strain swi4, stronger effect = lower value 1.03 | S. cerevisiae deletion strains, locus YER155C, strain BEM2 (second series), stronger effect = lower value 1.04 | S. cerevisiae deletion strains, locus YER155C, strain BEM2, stronger effect = lower value 1.02 | S. cerevisiae deletion strains, locus YER167W, strain BCK2, stronger effect = lower value 1.01 | S. cerevisiae deletion strains, locus YFR010W, strain ubp6, stronger effect = lower value 1.04 | S. cerevisiae deletion strains, locus YGL078C, strain dbp3, stronger effect = lower value 0.949 | S. cerevisiae deletion strains, locus YGL086W, strain mad1, stronger effect = lower value 0.967 | S. cerevisiae deletion strains, locus YGL167C, strain pmr1, stronger effect = lower value 1.03 | S. cerevisiae deletion strains, locus YGL173C, strain kem1, stronger effect = lower value 1.02 | S. cerevisiae deletion strains, locus YGL227W, strain vid30, stronger effect = lower value 1.02 | S. cerevisiae deletion strains, locus YGL240W, strain doc1, stronger effect = lower value 1.01 | S. cerevisiae deletion strains, locus YGL248W, strain PDE1, stronger effect = lower value 0.997 | S. cerevisiae deletion strains, locus YGL253W, strain hxk2, stronger effect = lower value 1.02 | S. cerevisiae deletion strains, locus YGR078C, strain PAC10, stronger effect = lower value 0.963 | S. cerevisiae deletion strains, locus YGR135W, strain pre9, stronger effect = lower value 0.932 | S. cerevisiae deletion strains, locus YGR252W, strain gcn5, stronger effect = lower value 0.815 | S. cerevisiae deletion strains, locus YHR013C, strain ard1, stronger effect = lower value 1.07 | S. cerevisiae deletion strains, locus YHR027C, strain rpn1, stronger effect = lower value 1.03 | S. cerevisiae deletion strains, locus YHR079C, strain IRE1 (second series), stronger effect = lower value 0.978 | S. cerevisiae deletion strains, locus YHR094C, strain hxt1, stronger effect = lower value 0.984 | S. cerevisiae deletion strains, locus YHR129C, strain ARP1, stronger effect = lower value 1 | S. cerevisiae deletion strains, locus YHR142W, strain chs7, stronger effect = lower value 1.04 | S. cerevisiae deletion strains, locus YHR200W, strain rpn10, stronger effect = lower value 0.958 | S. cerevisiae deletion strains, locus YIL066C, strain RNR3, stronger effect = lower value 1.02 | S. cerevisiae deletion strains, locus YIL073C, strain SPO22, stronger effect = lower value 0.999 | S. cerevisiae deletion strains, locus YIL125W, strain kgd1, stronger effect = lower value 0.986 | S. cerevisiae deletion strains, locus YIR030C, strain dcg1, stronger effect = lower value 0.99 | S. cerevisiae deletion strains, locus YJL092W, strain hpr5, stronger effect = lower value 1.02 | S. cerevisiae deletion strains, locus YJL095W, strain BCK1 (second series), stronger effect = lower value 1.02 | S. cerevisiae deletion strains, locus YJL095W, strain BCK1, stronger effect = lower value 0.934 | S. cerevisiae deletion strains, locus YJL115W, strain asf1, stronger effect = lower value 1.03 | S. cerevisiae deletion strains, locus YJL129C, strain trk1, stronger effect = lower value 1.01 | S. cerevisiae deletion strains, locus YJL134W, strain LCB3, stronger effect = lower value 1.01 | S. cerevisiae deletion strains, locus YJL154C, strain vps35, stronger effect = lower value 1.03 | S. cerevisiae deletion strains, locus YJL164C, strain tpk1, stronger effect = lower value 1.01 | S. cerevisiae deletion strains, locus YJL166W, strain qcr8, stronger effect = lower value 1.01 | S. cerevisiae deletion strains, locus YJL168C, strain set2, stronger effect = lower value 0.994 | S. cerevisiae deletion strains, locus YJL187C, strain SWE1 (second series), stronger effect = lower value 0.971 | S. cerevisiae deletion strains, locus YJL187C, strain SWE1, stronger effect = lower value 1 | S. cerevisiae deletion strains, locus YJR043C, strain POL32, stronger effect = lower value 0.992 | S. cerevisiae deletion strains, locus YKL009W, strain mrt4, stronger effect = lower value 0.961 | S. cerevisiae deletion strains, locus YKL068W, stronger effect = lower value 1 | S. cerevisiae deletion strains, locus YKL085W, strain MDH1 (second series), stronger effect = lower value 0.996 | S. cerevisiae deletion strains, locus YKL085W, strain MDH1, stronger effect = lower value 0.996 | S. cerevisiae deletion strains, locus YKL160W, strain elf1, stronger effect = lower value 1.02 | S. cerevisiae deletion strains, locus YKR026C, strain gcn3, stronger effect = lower value 1.02 | S. cerevisiae deletion strains, locus YKR091W, strain srl3, stronger effect = lower value 1.02 | S. cerevisiae deletion strains, locus YLL001W, strain dnm1, stronger effect = lower value 1.02 | S. cerevisiae deletion strains, locus YLL026W, stronger effect = lower value 1.01 | S. cerevisiae deletion strains, locus YLL041C, strain sdh2, stronger effect = lower value 1.02 | S. cerevisiae deletion strains, locus YLR027C, strain aat2, stronger effect = lower value 1 | S. cerevisiae deletion strains, locus YLR039C, strain RIC1, stronger effect = lower value 1.1 | S. cerevisiae deletion strains, locus YLR058C, strain SHM2, stronger effect = lower value 0.978 | S. cerevisiae deletion strains, locus YLR102C, strain apc9, stronger effect = lower value 0.976 | S. cerevisiae deletion strains, locus YLR221C, strain rsa3, stronger effect = lower value 1.01 | S. cerevisiae deletion strains, locus YLR258W, strain gsy2, stronger effect = lower value 1.01 | S. cerevisiae deletion strains, locus YLR262C, strain YPT6 (second series), stronger effect = lower value 1.01 | S. cerevisiae deletion strains, locus YLR262C, strain YPT6, stronger effect = lower value 1.12 | S. cerevisiae deletion strains, locus YLR268W, strain sec22, stronger effect = lower value 0.957 | S. cerevisiae deletion strains, locus YLR320W, strain mms22, stronger effect = lower value 1.04 | S. cerevisiae deletion strains, locus YLR330W, strain CHS5, stronger effect = lower value 0.998 | S. cerevisiae deletion strains, locus YLR342W, strain FKS1, stronger effect = lower value 1.01 | S. cerevisiae deletion strains, locus YLR357W, strain rsc2, stronger effect = lower value 1.02 | S. cerevisiae deletion strains, locus YLR370C, strain arc18, stronger effect = lower value 1.04 | S. cerevisiae deletion strains, locus YLR371W, strain rom2, stronger effect = lower value 0.954 | S. cerevisiae deletion strains, locus YLR384C, strain iki3, stronger effect = lower value 1.01 | S. cerevisiae deletion strains, locus YLR418C, strain cdc73, stronger effect = lower value 0.854 | S. cerevisiae deletion strains, locus YML016C, strain PPZ1, stronger effect = lower value 1.01 | S. cerevisiae deletion strains, locus YML032C, strain rad52, stronger effect = lower value 0.929 | S. cerevisiae deletion strains, locus YML120C, strain ndi1, stronger effect = lower value 1.02 | S. cerevisiae deletion strains, locus YML124C, strain tub3, stronger effect = lower value 0.99 | S. cerevisiae deletion strains, locus YMR058W, strain fet3, stronger effect = lower value 1.03 | S. cerevisiae deletion strains, locus YMR078C, strain ctf18, stronger effect = lower value 0.983 | S. cerevisiae deletion strains, locus YMR125W, strain sto1, stronger effect = lower value 0.989 | S. cerevisiae deletion strains, locus YMR129W, stronger effect = lower value 1.02 | S. cerevisiae deletion strains, locus YMR205C, strain PFK2, stronger effect = lower value 1.01 | S. cerevisiae deletion strains, locus YMR223W, strain ubp8, stronger effect = lower value 0.963 | S. cerevisiae deletion strains, locus YMR231W, strain pep5, stronger effect = lower value 1.02 | S. cerevisiae deletion strains, locus YMR307W, strain GAS1, stronger effect = lower value 0.989 | S. cerevisiae deletion strains, locus YNL067W, strain RPL9B, stronger effect = lower value 0.971 | S. cerevisiae deletion strains, locus YNL071W, strain lat1, stronger effect = lower value 1.02 | S. cerevisiae deletion strains, locus YNL128W, strain TEP1, stronger effect = lower value 0.993 | S. cerevisiae deletion strains, locus YNL209W, strain ssb2, stronger effect = lower value 1.02 | S. cerevisiae deletion strains, locus YNL233W, strain BNI4, stronger effect = lower value 0.956 | S. cerevisiae deletion strains, locus YNL248C, strain rpa49, stronger effect = lower value 1.01 | S. cerevisiae deletion strains, locus YNL250W, strain rad50, stronger effect = lower value 0.967 | S. cerevisiae deletion strains, locus YNL271C, strain bni1, stronger effect = lower value 0.993 | S. cerevisiae deletion strains, locus YNL298W, strain CLA4, stronger effect = lower value 0.969 | S. cerevisiae deletion strains, locus YNL307C, strain MCK1, stronger effect = lower value 0.971 | S. cerevisiae deletion strains, locus YNL322C, strain KRE1 (second series), stronger effect = lower value 1.02 | S. cerevisiae deletion strains, locus YNL322C, strain KRE1, stronger effect = lower value 0.994 | S. cerevisiae deletion strains, locus YNR049C, strain mso1, stronger effect = lower value 1.01 | S. cerevisiae deletion strains, locus YNR052C, strain pop2, stronger effect = lower value 0.987 | S. cerevisiae deletion strains, locus YOL006C, strain TOP1, stronger effect = lower value 0.946 | S. cerevisiae deletion strains, locus YOL012C, strain htz1 1.07 | S. cerevisiae deletion strains, locus YOL147C, strain pex11, stronger effect = lower value 0.966 | S. cerevisiae deletion strains, locus YOR001W, strain rrp6, stronger effect = lower value 1.03 | S. cerevisiae deletion strains, locus YOR061W, strain CKA2, stronger effect = lower value 1.02 | S. cerevisiae deletion strains, locus YOR069W, strain VPS5, stronger effect = lower value 1 | S. cerevisiae deletion strains, locus YOR070C, strain gyp1, stronger effect = lower value 1.02 | S. cerevisiae deletion strains, locus YOR080W, strain dia2, stronger effect = lower value 1.02 | S. cerevisiae deletion strains, locus YOR083W, strain WHI5, stronger effect = lower value 1.01 | S. cerevisiae deletion strains, locus YOR106W, strain vam3, stronger effect = lower value 1.02 | S. cerevisiae deletion strains, locus YOR136W, strain idh2, stronger effect = lower value 0.949 | S. cerevisiae deletion strains, locus YOR144C, strain elg1, stronger effect = lower value 0.988 | S. cerevisiae deletion strains, locus YOR184W, strain ser1, stronger effect = lower value 0.986 | S. cerevisiae deletion strains, locus YOR265W, strain rbl2, stronger effect = lower value 1.01 | S. cerevisiae deletion strains, locus YOR270C, strain vph1, stronger effect = lower value 1.07 | S. cerevisiae deletion strains, locus YOR290C, strain snf2, stronger effect = lower value 1.03 | S. cerevisiae deletion strains, locus YOR316C, strain cot1, stronger effect = lower value 0.983 | S. cerevisiae deletion strains, locus YPL051W, strain arl3, stronger effect = lower value 1.02 | S. cerevisiae deletion strains, locus YPL078C, strain atp4, stronger effect = lower value 1.03 | S. cerevisiae deletion strains, locus YPL106C, strain sse1, stronger effect = lower value 1.03 | S. cerevisiae deletion strains, locus YPL240C, strain hsp82, stronger effect = lower value 1.01 | S. cerevisiae deletion strains, locus YPL241C, strain CIN2, stronger effect = lower value 0.997 | S. cerevisiae deletion strains, locus YPR119W, strain clb2, stronger effect = lower value 0.99 | S. cerevisiae deletion strains, locus YPR141C, strain kar3, stronger effect = lower value 1.01 | S. cerevisiae deletion strains, locus YPR167C, strain met16, stronger effect = lower value 0.957 | S. cerevisiae deletion strains, strain wtn01, stronger effect = lower value 0.97 | S. cerevisiae strains, strain wild type, stronger effect = lower value 1.02
